# Reference: publication PMC5540273 (PLoS ONE, 2017)
# What was measured:
# [1] = tested on: T1, MEK2
# T1 construct: gene MAP2K2
# [2] = tested on: MELK
# [3] = tested on: T2, MINK
# T2 construct: gene MINK1
# [4] = tested on: MKNK1
# [5] = tested on: MKNK2
# [6] = tested on: MST1R
# [7] = tested on: MTOR
# [8] = tested on: MUSK
# 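Note: kd values determined as follow-up on hits from a single-replicate KINOMEscan panel screen.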
compound,measurement,setting,value
Cn1c(=O)c(F)c(Nc2ccc(I)cc2F)c2c(=O)n(OC[C@H](O)CO)cnc21,Kd,[1],0.2 µM
COc1cc2nccc(Nc3cccc(Oc4ccccc4)c3)c2cc1OC.Cl [GW284543],Kd,[1],0.27 µM
O=C(Nc1ccc2c(c1)OCO2)NC1CCN(c2ccnc(NCc3ccc(F)cc3)n2)CC1 [GSK1379859],Kd,[2],> 10 µM
COc1ccc(CNC(=O)NC2CCN(c3ccnc(Nc4ccc(F)cc4)n3)C2)cc1 (centres unmarked) [GSK1379706],Kd,[3],> 10 µM
Nc1nc(-c2ccccc2F)c(-c2ccnc3ccccc23)s1 [GW560459],Kd,[3],1.7 µM
Cc1cccc(-c2nc(Nc3ccc4c(cnn4C)c3)c3ccccc3n2)n1 [GW876731],Kd,[4],> 10 µM
Nc1n[nH]c2ncc(-c3ccccc3)cc12 [SB-517081],Kd,[5],0.26 µM
O=C(Nc1n[nH]c2nc(-c3ccccc3)c(Br)cc12)C1CC1 [SB-708998],Kd,[6],> 10 µM
COc1ccc(-c2cc3c(C)nc(N)nc3n([C@H]3CC[C@H](O)CC3)c2=O)cn1,Kd,[7],0.0048 µM
COc1ccc(-c2cc3c(C)nc(N)nc3n([C@H]3CC[C@H](OCCO)CC3)c2=O)cn1,Kd,[7],0.0033 µM
COc1cc2ncn(-c3cc(OCc4ccncc4)c(C(N)=O)s3)c2cc1OC [GSK336313],Kd,[8],> 10 µM
